# Screens as filed in PubChem.
# DUSP1 inh – human dual specificity phosphatase 1 inhibition; AID 374; inhibition, %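 (compounds tested at a single concentration somewhere between 10 and 100 µM)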; actives 0.15% (n = 65,000); recombinant MKP-1, OMFP hydrolysis fluorescence;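 active = inhibition above about 50%, limit read from the data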;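 also: 0% = DMSO max control wells and 100% = wells with enzyme stopped by NaOH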
# Autofluor 339 – intrinsic fluorescence of library compounds, ex339/em460 – biochemical, MLSMR library, data from DPM-DC assay, artefact control, profiling panel; compound autofluorescence, ex339/em460 nm, NADH buffer; stronger effect = higher value; 1 = no-compound wells, NADH background; fluorescence fold increase at 10 µM; AID 709; actives 5.5% (n = 65,000);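 active = at 10 µM, mean starting fluorescence two-fold or more over control wells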;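 also: signal is the first read of a kinetic run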
# A340 absorber – compound absorbs light at 340 nm; compound absorbance at 340 nm, fold over control; fold change at 10 µM; 65,000 tested, under 10 active;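 active = at 10 µM dose, initial 340 nm absorbance at least 2 fold that of control wells; inactive = change under 2 fold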;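 also: initial absorbance extrapolated from kinetic A340 decline of NADH oxidation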
# Hsp90 block – displaces geldanamycin probe from tumor Hsp90; NCI-N417 lysate Hsp90, Cy3B-geldanamycin FP displacement; inhibition, % at 30 µM; actives 0.35% (n = 64,000);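 active = inhibition above 50%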;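 also: 0% = tracer plus lysate wells and 100% = tracer alone without lysate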
# Cdc25B block – human M-phase inducer phosphatase 2 inhibition. P30305. recombinant Cdc25B, OMFP fluorescence Ex485/Em525. inhibition, %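 (compounds tested at 10 µM final in the well)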. actives 0.1% (n = 65,000). AID 368; in the data active = inhibition above about 50%
# Target sequence (P30305 whole entry, looked up): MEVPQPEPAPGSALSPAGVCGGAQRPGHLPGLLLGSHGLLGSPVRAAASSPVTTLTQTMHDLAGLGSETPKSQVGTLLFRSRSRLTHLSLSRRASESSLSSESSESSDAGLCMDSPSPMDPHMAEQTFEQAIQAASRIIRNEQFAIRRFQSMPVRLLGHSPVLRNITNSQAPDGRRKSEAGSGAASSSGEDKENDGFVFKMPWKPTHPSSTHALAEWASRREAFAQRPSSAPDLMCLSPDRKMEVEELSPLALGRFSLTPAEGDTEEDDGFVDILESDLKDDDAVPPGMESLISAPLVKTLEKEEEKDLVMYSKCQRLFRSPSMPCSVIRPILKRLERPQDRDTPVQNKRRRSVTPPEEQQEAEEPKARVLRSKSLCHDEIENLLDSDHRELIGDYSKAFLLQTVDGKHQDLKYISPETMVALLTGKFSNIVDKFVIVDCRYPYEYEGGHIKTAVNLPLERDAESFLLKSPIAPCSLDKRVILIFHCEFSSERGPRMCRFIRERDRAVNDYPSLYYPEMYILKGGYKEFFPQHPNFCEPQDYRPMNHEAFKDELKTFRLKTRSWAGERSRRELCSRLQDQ
# NADH enzymes – blocks coupling enzymes of NAD/NADH assays; AID 774; actives 0.02% (n = 65,000); coupled PK/LDH NADH assays, four targets; IC50, µM (series often up to 10 µM), for inactives: at the top dose inhibition;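 active = single-dose screening hits from any of four coupled enzyme assays that gave an IC50 when retested across doses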;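 also: the DPM-DC format reads NADH fluorescence rather than 340 nm absorbance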
# * = called active by the depositor; . = no result given. Shown are actives, neighbours in structure and some others; about 5.7% of the full set was active somewhere.
SMILES,DUSP1 inh,Autofluor 339,A340 absorber,Hsp90 block,Cdc25B block,NADH enzymes
Cc1cc(=O)oc2cc(OCC(=O)NCCc3nc4ccccc4[nH]3)ccc12,15.8,1.47,1.06,-3.4,5.5,10.0%
Cc1ccc(-n2nc(C)c3c(-c4cccs4)c(C#N)c(N)nc32)cc1,-17.6,2.41*,1.06,-1.5,6.0,7.0%
Cn1c(NC(=O)c2ccco2)c(-c2ccccc2)c(=O)c2ccccc21,-8.9,0.94,1.11,-6.9,-3.2,9.0%
COc1ccccc1-c1nc(C#N)c(N2CCN(C(c3ccccc3)c3ccccc3)CC2)o1,-10.8,3.85*,1.06,1.6,-6.2,14.0%
COC(=O)c1oc2ccc(Br)cc2c1NC(=O)c1ccccc1,17.1,3.17*,1.11,0.2,15.4,12.0%
CC1CCN(Cc2nc3c(c(=O)n(C)c(=O)n3C)n2CCN2CCOCC2)CC1,-1.9,1.04,1.03,.,-14.0,3.0%
CCOC(=O)N1CCC(NC(=O)CN2C(=O)CCSc3ccccc32)CC1,-5.3,1.04,0.98,-0.8,-14.6,2.0%
CCOc1ccccc1Oc1coc2cc(O)ccc2c1=O,5.5,4.7*,1.09,-1.0,-6.0,8.0%
CCn1c(=O)cc(OCC(=O)Nc2ccc(Cl)cn2)c2ccccc21,6.6,1.06,1.01,0.9,-8.7,6.0%
CN1CCN(C(=O)c2cnn3c(C(F)F)cc(C4CC4)nc23)CC1,4.9,1.15,0.99,2.0,-0.9,4.0%
CC(Cc1ccc(O)c(O)c1)C(C)Cc1ccc(O)c(O)c1 (configuration not stated),21.6,0.94,0.98,102.6*,2.7,4.0%
CCOC(=O)c1[nH]c2ccc(OC)cc2c1NC(=O)C(C)N1CCSCC1 (configuration not stated),23.9,3.84*,1.06,-8.8,-0.3,4.0%
O=C(CN1CCOCCOCCN(CC(=O)Nc2ccccc2)CCOCC1)Nc1ccccc1,31.5,1.14,0.99,-4.9,1.0,11.0%
NC(=O)c1oc2ccc(Cl)cc2c1N,18.6,3.86*,1.05,-0.8,1.2,9.0%
CCn1c(-c2ccc(N)cc2)nc2ccccc21,11.7,1.87,1.04,-1.2,-3.1,9.0%
CCOC(=O)Nc1sc2c(c1C(=O)OCC)CCC2,19.3,1.15,1.02,-4.2,7.1,2.0%
O=C(COc1ccc2c3c(c(=O)oc2c1)CCC3)c1ccc2c(c1)OCO2,37.7,1.66,1.08,-5.2,-4.4,7.0%
CC(=O)c1cc2c(cc1NC(=O)c1ccc(-n3nc(C)cc3C)cc1)OCO2,2.5,2.11*,1.04,-0.8,-16.3,10.0%
CCN(CC)S(=O)(=O)c1ccc2[nH]cc(C(=O)NCCC3=CCCCC3)c(=O)c2c1,11.9,1.31,0.99,-2.1,4.2,5.0%
CCOC(=O)C1CCN(C(=O)Nc2ccc3nc(C)c(C)nc3c2)CC1,8.1,2.92*,1.01,0.4,-8.9,3.0%
c1ccc(CCc2nn3c(Cc4ccccc4)nnc3s2)cc1,3.4,1.1,1.07,-6.9,-10.9,0.0%
Cc1ccc(-c2nnc3sc(-c4ccncc4)nn23)cc1,11.2,1.11,1.06,-4.2,3.9,7.0%
CCOC(=O)c1cnc2c(-c3ccccc3)cnn2c1N,-5.5,2.11*,1.07,-2.8,-7.2,3.0%
C=CCn1c(-c2ccc(N)cc2)nc2ccccc21,-0.9,2.12*,1.03,-1.8,0.9,1.0%
Cc1cccc(NC(=O)c2c(O)c3cccc4c3n(c2=O)CCC4)n1,11.0,1.15,1.02,50.3*,-16.8,5.0%
CCOC(=O)c1cc(-c2ccc3c(c2)OCO3)nc2onc(C)c12,-1.7,3.28*,1.01,-3.2,-5.7,4.0%
CCCCc1cc(=O)oc2c(CN3CCCC3)c(O)c(Cl)cc12,4.0,2.95*,1.03,-3.2,-9.0,3.0%
Cn1c(=O)c2c(ncn2CC(=O)N2CCN(c3ccc(F)cc3)CC2)n(C)c1=O,2.3,1.1,1.02,-2.1,-4.0,4.0%
CNC(=O)c1nnn(Cc2ccccc2)c1NC(=O)C(F)(F)F,8.0,1.07,1.02,-4.7,-13.9,7.0%
